In PubChem BioAssay (NCI) one finds growth data, which are given here for 28 compounds.

Holding throughout (experiment): NCI-60 one-dose screen, 48 h (100 = growth as untreated, 0 = no growth, -100 = all killed)
Common to all, as to conditions: 10 µM unless noted

Experiment [1] deals with HCT-15 colon.
Experiment [2] relates to HT29 colon.
Experiment [3] concerns SNB-75 CNS.
The subject of experiment [4] is SNB-19 CNS.
The subject of experiment [5] is U251 CNS.
Experiment [6] has as its system SK-MEL-5 melanoma.
Experiment [7] has as its system UACC-62 melanoma.
In experiment [8] the test system is LOX IMVI melanoma.
Experiment [9] concerns SK-MEL-28 melanoma.

Compounds without any hit were thinned out: in the full panel of roughly 83,000, 20% have a hit.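 The test compound was applied at a single concentration to cells in 96-well plates for 48 hours, and percent growth was recorded.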 Values without a mark were called inactive. Activity calls are given as the source filed them. How the source made its calls: active means growth percent below 10; inactive means the rest.

`O=C1c2cccc3cccc(c23)C(=O)N1CCCCN1CCN(CCCCOc2ccc(-c3nc4ccc(N5CCOCC5)cc4[nH]3)cc2)CC1`: the growth in experiment [1] is 87.8%; in experiment [2], 83.3%; in experiment [3] it was 84.8%; in experiment [4], 89.4%; in [5], 74.6%; in experiment [6] it was 89.2%. For the same compound, the growth in experiment [7] was 92.8%; in [8] it was 93.7%; in [9], 81.5%.

`CN1CCN(c2ccc3nc(-c4ccc(OCCCCN5CCN(CCCCN6C(=O)c7cccc8cccc(c78)C6=O)CC5)cc4)[nH]c3c2)CC1`: the growth in experiment [1] was 76.2%; in [2], 60.3%; in experiment [3] it was 36.4%; in experiment [4], 84.2%; in experiment [5] it was 64.8%; in [6], 69.1%. The growth is 95.4% in experiment [7], 47.1% in experiment [8] and 24.6% in experiment [9].

Take `Cc1ccc2c(C(C[N+](=O)[O-])c3ccccc3F)c(-c3ccccc3)[nH]c2c1` (configuration not stated): the growth in [1] is 25.7%; in [2] it was 6.14% (active); in [3], 24.6%; in [4] it was 49.1%; in [5], 25.3%; in experiment [6] it was 48.1%. Besides, the results for the growth in [7], in experiment [8] and in experiment [9] were 42.4%, 36.4% and 63%, respectively.

For `C(=C\c1nccc2c1[nH]c1ccccc12)/c1ccccc1`, the growth is 18.7% in experiment [1]; 1.31% (active) in experiment [2]; -20.1% (active) in [3]; 35% in experiment [4]; 15.1% in [5]; 2.59% (active) in [6]. For the same compound, the results for the growth in [7], in experiment [8] and in experiment [9] were 39.3%, 25.5% and 49.6%, respectively.

Turning to `COc1ccc(S(=O)(=O)N2CCCCC2)cc1NC(=O)c1[nH]c(C)c2c1CCCCC2=O`, the growth in [1] was 5.16% (active); in experiment [2], 11%; in [3], 5.25% (active); in experiment [4], 36.1%; in [5] it was 23.4%; in experiment [6], -24.4% (active). Moreover, the growth in experiment [7] is 14.5%; in experiment [8], -56.6% (active); in [9], 48.1%.

Take `O=C1/C(=C/c2ccccc2)SC(=S)N1CCc1ccc(O)cc1`: the growth was 100% in experiment [1]; 102% in [2]; 81.1% in [3]; 90.4% in [4]; 97.3% in experiment [5]; 97% in experiment [6]. The growth was 77% in experiment [7], 89.2% in experiment [8] and 103% in [9].

Consider `Cc1cc2c3ccccc3ccc2[n+]2ccccc12`, for which the growth in experiment [1] was 105%; in experiment [2] it was 69%; in experiment [3], 14.6%; in experiment [4], 4.52% (active); in experiment [5] it was 6.05% (active); in experiment [6], -44.8% (active). Also, the growth was 59.8% in [7], 74.4% in [8] and 14.9% in experiment [9].

In the case of `C=C1c2nc3ccccc3n2C=C(c2ccc(OC)cc2)N1Cc1ccccc1`, the growth is 73.8% in [1]; 73.2% in experiment [2]; 109% in experiment [3]; 79.3% in experiment [4]; 80.5% in [5]; 87.1% in experiment [6]. Moreover, the figures for the growth in experiment [7], in experiment [8] and in experiment [9] were 88.6%, 91.1% and 119%, respectively.

Take `Cn1cc(-c2nonc2-c2cn(C)c3ccc(F)cc23)c2ccccc21`: the growth in experiment [1] was 18.8%; in experiment [2], 6.32% (active); in experiment [3], -17.9% (active); in [4], 31.6%; in experiment [5] it was 23.5%; in experiment [6], 24.1%. Moreover, the results for the growth in experiment [7], in experiment [8] and in experiment [9] were 30.4%, 34.8% and 63.3%, respectively.

For `Brc1ccc(-c2csc(Nc3ccccn3)n2)cc1`, the growth in experiment [1] is 138%; in [2] it was 97.8%; in experiment [3], 93.4%; in experiment [4] it was 99.4%; in [5], 166%; in experiment [6], 75.5%. Moreover, the figures for the growth in experiment [7], in [8] and in experiment [9] were 75.5%, 214% and 149%, respectively.

Take `COc1ccc(S(=O)(=O)N2CCN(C)CC2)cc1NC(=O)c1[nH]c(C)c2c1CCCCC2=O`: the growth in experiment [1] was 62.4%; in experiment [2] it was 28.9%; in experiment [3], 17.4%; in [4] it was 66.5%; in experiment [5], 68%; in [6] it was 43.7%. Also, the growth is 25.6% in experiment [7], 29.6% in experiment [8] and 72% in experiment [9].

For `CN(C)[C@@H]1C(=O)C(C(=O)NCc2nc3[nH]cnc(=S)c3[nH]2)=C(O)[C@@]2(O)C(=O)C3=C(O)c4c(O)cccc4[C@@](C)(O)[C@H]3C[C@@H]12`, the growth was 76.7% in [1]; 64.3% in experiment [2]; 61.8% in experiment [3]; 84.1% in [4]; 96% in experiment [5]; 75.5% in experiment [6]. Also, the growth is 25.5% in [7], 12.4% in [8] and 118% in experiment [9].

In the case of `CCCCC/C(C=C(C#N)C#N)=C/c1ccccc1`, the growth in experiment [1] was 47%; in experiment [2], 37%; in experiment [3], 96.6%; in experiment [4], 67.1%; in [5], 34.2%; in experiment [6], 71%. Moreover, the growth is 48.9% in experiment [7], 2.03% (active) in [8] and 84% in experiment [9].

On to `Oc1ccc(N=Cc2ccccc2O)cc1`, for which the growth is 120% in experiment [1]; 99% in [2]; 89.1% in experiment [3]; 93.1% in experiment [4]; 83.3% in experiment [5]; 92.3% in experiment [6]. For the same compound, the growth in experiment [7] was 96.8%; in [8], 104%; in [9], 127%.

In the case of `CCOc1nc(-c2ccccc2)cc2c(O)c(C(=O)N/N=C/c3ccc(O)cc3O)[nH]c(=O)c12`, the growth in experiment [1] is 23.9%; in [2] it was 48.3%; in [3], 59.6%; in experiment [4] it was 43.2%; in [5], 21.2%; in experiment [6], 21.9%. The values for the growth in experiment [7], in experiment [8] and in [9] were 9.73% (active), -0.51% (active) and 60%, respectively.

Take `Cc1ccc(C(SCC(N)C(=O)O)(c2ccccc2)c2ccc(C)cc2)cc1` (configuration not stated): the growth is 20.1% in [1]; 1.66% (active) in experiment [2]; 16.8% in experiment [3]; 36.5% in [4]; 7.96% (active) in experiment [5]; 16.7% in experiment [6]. The growth is 13.6% in [7], 41.7% in [8] and 30% in experiment [9].

Regarding `CCn1c(Cc2ccccc2Nc2c(Cl)cccc2Cl)nnc1SCC(=O)NN1C(=O)/C(=C/c2cc(OC)c(O)c(OC)c2)SC1=S`, the growth in experiment [1] is 50.4%; in experiment [2] it was 25.5%; in experiment [3], 2.65% (active); in experiment [4], 41.9%; in [5] it was 31.5%; in experiment [6], 26.1%. The growth in [7] was 33.2%; in [8], 26.8%; in [9], 45.7%.

For the compound `COc1cc(C(=O)/C=C/c2cccnc2Nc2ccc(Cl)cc2)cc(OC)c1OC`, the growth is -45.9% (active) in [1]; -55.1% (active) in [2]; -74.7% (active) in experiment [3]; -80.5% (active) in experiment [4]; -95.3% (active) in experiment [5]; -86.8% (active) in [6]. Besides, the growth in [7] was -67% (active); in experiment [8], -65.5% (active); in [9], -80.4% (active).

As for `Cn1cc(C(=O)c2nc(-c3c[nH]c4ccc(F)cc34)no2)c2cc(F)ccc21`, the growth was 68.6% in experiment [1]; 101% in [2]; 79.8% in [3]; 101% in [4]; 100% in [5]; 92.8% in experiment [6]. Besides, the values for the growth in [7], in experiment [8] and in [9] were 81.7%, 95.2% and 103%, respectively.

Take `Cn1cc(-c2nonc2-c2c[nH]c3ccccc23)c2cccnc21`: the growth was 23.5% in [1]; 12.4% in experiment [2]; 21.2% in experiment [3]; 46.4% in experiment [4]; 26% in experiment [5]; 26.3% in experiment [6]. Also, the growth was 41.5% in experiment [7], 43% in [8] and 61.5% in [9].

As for `COc1cccc(/C=N/NC(=O)c2ccccc2Nc2ccnc(C(F)(F)F)c2)c1O`, the growth in experiment [1] is 28.4%; in experiment [2] it was 51.3%; in experiment [3] it was 19.6%; in [4], 21.1%; in [5], 17.1%; in experiment [6] it was -33.1% (active). In addition, the growth in [7] was -24.2% (active); in experiment [8], 4.88% (active); in experiment [9], 23%.

Turning to `COc1nc2c(c(=O)n1C)CN(Cc1ccccc1)C=N2`, the growth in [1] was 105%; in experiment [2] it was 109%; in [3], 78%; in experiment [4] it was 91.1%; in experiment [5], 115%; in [6], 111%. Further, the results for the growth in experiment [7], in experiment [8] and in experiment [9] were 116%, 98.1% and 108%, respectively.

For the compound `O=C(Nc1ccccc1Cl)c1ccc(NC2=C(Cl)C(=O)N(C3CCCCC3)C2=O)cc1`, the growth in [1] is 46.5% [30 µM]; in experiment [2] it was 37.4% [30 µM]; in [3], 38.8% [30 µM]; in [4] it was 62.1% [30 µM]; in experiment [5] it was 34.1% [30 µM]; in experiment [6] it was 54.4% [30 µM]. Moreover, the growth was 66.2% [30 µM] in experiment [7], 23.7% [30 µM] in [8] and 56.1% [30 µM] in experiment [9].

Take `COC(=O)c1cccc(NC(=O)c2ccc(-c3cccc(N)c3)o2)c1`: the growth in [1] is 96.6%; in [2], 107%; in experiment [3] it was 93.2%; in [4], 95.5%; in [5], 104%; in [6], 81.8%. Further, the growth in [7] was 91.4%; in experiment [8], 99.6%; in experiment [9], 102%.

`Cc1ccc(O)c(N2C(=NCc3ccco3)NS(=O)(=O)c3cnccc32)c1`: the growth in experiment [1] was 112%; in [2], 111%; in experiment [3], 106%; in experiment [4] it was 110%; in experiment [5], 100%; in [6], 118%. Also, the growth in experiment [7] was 96.7%; in [8], 103%; in experiment [9], 107%.

For the compound `Cc1ccc2c(C(C[N+](=O)[O-])c3ccccc3)c(-c3ccccc3)[nH]c2c1` (configuration not stated), the growth was 18.8% [9.5 µM] in experiment [1]; 0.357% [9.5 µM] (active) in [2]; -6.93% [9.5 µM] (active) in experiment [3]; 37.4% [9.5 µM] in experiment [4]; 25% [9.5 µM] in experiment [5]; 32.8% [9.5 µM] in experiment [6]. Also, the growth in [7] was 38% [9.5 µM]; in experiment [8] it was 28.5% [9.5 µM]; in experiment [9], 49.3% [9.5 µM].

With `CCc1c(Nc2ccccc2C)nc(N)[nH]c1=O`, the growth was 98.4% in [1]; 110% in [2]; 92.9% in experiment [3]; 110% in experiment [4]; 120% in experiment [5]; 107% in experiment [6]. Besides, the values for the growth in [7], in experiment [8] and in [9] were 110%, 107% and 112%, respectively.

As to `CCOC(=O)c1csc(NC(=O)COc2cccc(/C=C3\CSc4ccccc4C3=O)c2)n1`, the growth in [1] was 89%; in experiment [2] it was -34.2% (active); in experiment [3], -33.7% (active); in experiment [4] it was 81.3%; in [5], -54.2% (active); in experiment [6] it was 54.5%. Moreover, the results for the growth in experiment [7], in experiment [8] and in experiment [9] were 64.4%, -93.9% (active) and 89.3%, respectively.
